IMPase inh: IMPase inhibition in cells. P97697. CHO-M1 cells, IP1 accumulation, HTRF TR-FRET ratio. inhibition (IP1 accumulation), % at 46.1 µM. 120,000 tested, under 10 active. AID 901; active means well fitted curve in the direction sought with a large enough effect in the signal ratio, not every such curve was filed as active; inconclusive means small, poorly fitted or top-dose-only effect, or a change in a side signal; inactive means no such curve, though single readings can be large or run the other way; the % refers to the signal ratio;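 further: cells stimulated with carbachol in lithium chloride buffer; plate controls were DMSO basal wells for no effect and reference inhibitor wells for full effect; higher means more IMPase inhibition seen as more IP1 and lower FRET ratio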
Target sequence (P97697 whole entry, looked up): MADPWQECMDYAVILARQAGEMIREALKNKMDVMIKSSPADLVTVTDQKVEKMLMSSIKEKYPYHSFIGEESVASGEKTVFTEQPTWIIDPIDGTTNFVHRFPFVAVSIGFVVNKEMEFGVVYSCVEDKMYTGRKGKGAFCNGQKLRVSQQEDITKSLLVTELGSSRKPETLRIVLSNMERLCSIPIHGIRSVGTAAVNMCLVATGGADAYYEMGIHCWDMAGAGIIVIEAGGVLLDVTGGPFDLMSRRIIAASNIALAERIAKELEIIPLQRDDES
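Cellular IMPase inhibition is scored as a rise in cytosolic IP1, detected by competitive TR-FRET between d2-labelled IP1 and a europium anti-IP1 antibody. M1-expressing CHO cells were stimulated with carbachol for 30 min at 37C, with lithium (50 mM LiCl) present in the buffer.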
HPGD inh: blocks human HPGD enzyme activity; P15428; purified HPGD, NADH fluorescence kinetic, PGE2 substrate; Potency, µM, for inactives: at the top dose activity change, negative = inhibition, usual class: inhibitors; hit rate 4.3% among 150,000; active means well fitted inhibition curve with a large enough effect, not every such curve was filed as active; inconclusive means small, poorly fitted or top-dose-only effect, or another doubt; inactive means no such curve, though single readings can be large or run the other way; further: potency means the concentration at half of the fitted maximal effect; on the % scale 0 is the no-effect control and ±100 the full control effect
Target sequence (P15428 whole entry, looked up): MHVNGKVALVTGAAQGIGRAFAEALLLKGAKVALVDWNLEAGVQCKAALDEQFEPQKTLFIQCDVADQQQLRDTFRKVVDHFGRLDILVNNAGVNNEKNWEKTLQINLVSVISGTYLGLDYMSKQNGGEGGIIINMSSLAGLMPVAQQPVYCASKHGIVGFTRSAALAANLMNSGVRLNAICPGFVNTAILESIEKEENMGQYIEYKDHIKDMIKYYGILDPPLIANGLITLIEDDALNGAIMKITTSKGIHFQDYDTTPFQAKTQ
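NADH formation kinetics: reaction with 30 uM PGE2 and 1 mM NAD+ (final), 20 nM enzyme, Tris-HCl pH 8 with Tween 20, after 15 min compound preincubation at room temperature. Fluorescence change, last versus first of five reads.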
HTT aggregate: reduces HttQ103-GFP aggregates in PC12 cells; AID 1688; PC12 HttQ103-GFP aggregates, Acumen cytometry, 40 h; Potency, µM (doses to about 46.1 µM), for the others: top-dose activity change, negative = inhibition, hits mostly inhibitors; hit rate 1.1% among 220,000; further: potency means the concentration at half of the fitted maximal effect; on the % scale 0 is the no-effect control and ±100 the full control effect; nearly all actives have a fitted effect of over 60% in size
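Compounds (qHTS titration) were added to PC12 cells expressing an ecdysone-driven HTT exon 1 Q103–GFP fusion after induction with 100 nM tebufenozide. Aggregate formation was measured as GFP objects in cell lysates.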
HTT ATP protect: Huntington cell model cytoprotection by ATP luminescence. PC12 HTT-Q103 induced, cytoprotection, ATP luminescence, 40 h. Potency, µM (series often up to 56.4 µM), without a hit: cytoprotection (ATP increase), hits mostly activators. hit rate 0.14% among 230,000. AID 1471; further: potency means the concentration at half of the fitted maximal effect; % of control where 0% means no effect; nearly all actives have a fitted effect of over 45% in size
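Stable PC12 Q103-GFP cells in serum-supplemented, phenol red-free DMEM; induction by tebufenozide at 100 nM final; compound dose series; cell viability quantified luminescently from ATP.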
IMPase Li inh: IMPase inhibition in cells with lithium potentiation; CHO-M1 cells, IP1 TR-FRET (IP-One), carbachol + lithium; hit rate 0.35% among 210,000; Potency, µM (doses to about 59.4 µM), without a hit: at the top dose activity, negative = IMPase inhibition, most hits filed as inhibitors;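 further: IP1 builds up when IMPase is blocked and the TR-FRET signal falls; potency means the concentration at half of the fitted maximal effect; plate controls were basal vehicle for no effect and high inhibitor control for full effect; nearly all actives have a fitted effect of over 50% in size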
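IP1 accumulation measured by competitive TR-FRET in lysed CHO-M1 cells after 30 min compound exposure at 37C, with a small lithium addition to potentiate weak responses. Hill-equation AC50 from ratio and donor-channel data.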
ALDH1A1 inh: ALDH1A1 (human) enzyme inhibition; P00352; Purified ALDH1A1, NADH fluorescence, propionaldehyde substrate; Potency, µM (top dose mostly 75.3 µM), for inactives: at the highest dose activity, negative = inhibition, usual class: inhibitors; hit rate 7.3% among 220,000; active means well fitted inhibition curve with a large enough effect, not every such curve was filed as active; inconclusive means small, poorly fitted or top-dose-only effect, or another doubt; inactive means no such curve, though single readings can be large or run the other way;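 further: potency means the concentration at half of the fitted maximal effect; plate controls were no enzyme wells and a reference inhibitor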
Numbers without * were called inactive; ? = inconclusive; . = no result given; [ ] = remark or other dose. A selection: hits, their analogues and other compounds. The true share with any hit is near 9.4%. Unless noted, the call rests on the fitted dose curve; in most records, active means well fitted curve in the direction sought with a large enough effect; inconclusive means small, poorly fitted or top-dose-only effect, or another doubt; inactive means no such curve, though single readings can be large; an effect the other way counts as inactive or inconclusive.

SMILES	IMPase inh	HPGD inh	HTT aggregate	HTT ATP protect	IMPase Li inh	ALDH1A1 inh
CN1CCC/C1=C1/C(=O)N(c2ccccc2)N=C1NC(=O)Nc1cccc(Cl)c1	.	.	6%	-17%	1%	-1%
COc1ccc(Cl)cc1S(=O)(=O)N1CCN=C1C	-2	-3%	-3%	-2%	-4%[38.3 µM]	15%
Cc1onc(-c2ccccc2)c1C(=O)N1CCC(C)CC1	-3	-10%	0%	3%[10 µM]	3%	2%
CC(=O)Nc1ccc(S(=O)(=O)Nc2ccc(S(=O)(=O)N3CCCC3)cc2)cc1	8	2%	0%	8%[10 µM]	8%	2.8µM*
COC(=O)c1cc(C(=O)c2cc(Br)ccc2O)coc1=N	.	.	-11%	-19%	3%	-7%
CC(=O)N/N=C(\C)CC(=O)Nc1cccc2c1CCCC2	.	.	4%[9.22 µM]	?	1%	-2%
N#CCCn1c(=O)c(-c2ccc(Cl)cc2)nc2cnc(OCc3ccccc3)nc21	.	?	.	-1%	18%	?
COc1cccc(NC(=O)CSc2nc3n[nH]c(C)c3c(=N)n2-c2cccc(OC)c2)c1	7	?	8%	0%	9%[38.3 µM]	?
CC(=O)N1CCc2cc(C(=O)CN3CCCCC3)ccc21	2	16µM*	4%	-26%	25%[38.3 µM]	22µM*
COc1ccc(/C=C/C(=O)NCCSCc2ccco2)cc1	.	14µM*	2%	8%[0.074 µM]	11%	?
O=c1[nH]c2ccccc2n1CCCSCCCn1c(=O)[nH]c2ccccc21	0	?	11µM*	-27%[0.074 µM]	5%[38.3 µM]	?
C[N+](C)(C)c1ccc(/C=N/Nc2nc(Cl)c(C#N)c(Cl)c2Cl)cc1	10	-24%	7%	10%[10 µM]	30%	16µM*
Cn1nc(C(F)(F)F)c(/C=N/OC(=O)c2ccccc2Cl)c1SCc1ccccc1Cl	16	-4%	10µM*	-48%[10 µM]	17%	0%
O=C(CCNc1cc(Cl)cc(Cl)c1)c1ccco1	0	-16%	1%	7%	7%[38.3 µM]	7.9µM*
Cc1ccc(C(=O)OCC(=O)NCCN2C(=O)CSC2=O)cc1	.	-3%	?	16%[10 µM]	-11%	-4%
Cc1ccc2nc(-c3cccnc3SCC(=O)N3c4ccccc4CC3C)[nH]c2c1 (stereo not drawn)	-3	?	-14%	-4%[10 µM]	19%	?
c1ccc(CNc2oc(-c3ccccc3)nc2-c2ccccc2)cc1	.	-10%	.	-2%	26%	-12%
COc1ccccc1NC(=O)CN(Cc1ccco1)C(=O)c1cc2ccccc2o1	.	.	22%	-4%[10 µM]	13%	22µM*
COc1ccc(N2C(=O)CSC2c2cccc(OC)c2OC)cc1 (stereo not drawn)	.	-2%	10%	-9%[10 µM]	14%	-4%
CN(C)c1ccc(/C=C/c2ccc3ccccc3n2)cc1	.	.	-5%[9.22 µM]	-88%[10 µM]	.	.
O=C(NCCCN1CCN(c2ccccc2F)CC1)c1nnc(Cc2ccc(Cl)cc2Cl)o1	3	.	.	.	.	.
O=C(O)/C=C/C(=O)Nc1ccc(S(=O)(=O)N2CCCC2)cc1	.	.	-17%	-6%	3%	22µM*
Cc1cc(C)c(C(=O)COC(=O)c2ccc([N+](=O)[O-])o2)cc1C	.	.	-14%	-56%	15%	2µM*
O=C(c1ccco1)c1nnn(Cc2ccccc2)c1-c1ccccc1	?	-11%	-22%	1%	6%[38.3 µM]	11µM*
Cc1ccccc1OCC(O)Cn1c(NCc2ccccc2)nc2c1c(=O)[nH]c(=O)n2C (stereo not drawn)	8	-1%	17%	-11%	-14%[38.3 µM]	2%
SMILES	IMPase inh	HPGD inh	HTT aggregate	HTT ATP protect	IMPase Li inh	ALDH1A1 inh
N/C(=N\OC(=O)Nc1ccccc1)c1ncc(C(F)(F)F)cc1Cl	4	-12%	5%	-18%	19%[38.3 µM]	?
COc1ccc(NS(=O)(=O)c2ccc(N/N=C(\C)c3ccncc3)c([N+](=O)[O-])c2)cc1	.	6.3µM*	0%	-10%[0.074 µM]	-7%	1%
CCOC(=O)CNC(=O)O[C@@H]1C(=O)c2cc(Br)ccc2O[C@H]1c1ccc2c(c1)OCO2	.	-11%	.	-23%	12%	10%
COc1ccc(NC2=CC(c3cccc(OC)c3)N(c3ccc(OC)cc3)C2=O)cc1 (stereo not drawn)	.	?	13%	-1%[10 µM]	0%	25µM*
O=c1c(Cl)c(Cl)cnn1Cc1nnc(-c2ccccc2Br)o1	.	.	?	-199%	-8%	3.5µM*
O=C(CSc1nc2ccccc2s1)Nc1cc(S(=O)(=O)N2CCOCC2)ccc1Cl	14	-31%	-13%	0%[1.9 µM]	1%	22µM*
O=C1c2oc3ccccc3c(=O)c2C(c2cccc(O)c2)N1Cc1ccc(F)cc1 (stereo not drawn)	-8	.	.	.	.	.
O=[n+]1c2c(n([O-])c3cc(F)c(F)cc31)CCCC2	-13	18µM*	8%	-18%	3%[38.3 µM]	?
Cc1cc(C)cc(NC(=O)c2ncn(-c3ccccc3)n2)c1	0	.	.	.	.	.
Cc1cc2c(=O)oc(-c3ccccc3Br)nc2s1	.	.	12%[9.22 µM]	9%[10 µM]	.	.
O=C(COc1ccc(Cl)cc1Cl)Nc1ccc(Cl)cn1	8	8.9µM*	10%	-14%	-3%[38.3 µM]	15%
Cc1cc(C)nc(SCc2cc(=O)c(OC(=O)c3cccc([N+](=O)[O-])c3)co2)n1	-9	-4%	-6%	3%[10 µM]	3%	0.056µM*
O=C(NCc1ccco1)Nc1cccc([N+](=O)[O-])c1	.	.	-3%[9.22 µM]	6%[10 µM]	.	.
COc1ccc(CCNc2nc3ccccc3n3nnnc23)cc1OC	1	-14%	10%	14%	10µM*	8%
Cc1cc2cc(CN(Cc3ccc4c(c3)OCO4)C(=O)c3cnccn3)c3nnnn3c2cc1C	0	-18%	8%	-31%	8%[38.3 µM]	14µM*
COc1ccc(Cl)cc1C(=O)CSc1nnnn1C1CCCC1	4	.	-3%	2%	.	2µM*
COc1ccc2[nH]cc(CCNc3ccnc(-c4ccc5c(c4)OCO5)n3)c2c1	.	.	.	-76%	24%	?
Cc1ccc(C(=O)CC(=O)c2ccc(C(C)(C)C)cc2)cc1	.	.	6%[9.22 µM]	15%[10 µM]	-5%	3%
COc1ccc(C(=O)C[n+]2cn(C(F)F)c3ccccc32)c(F)c1	.	.	?	?	-7%	10µM*
CCOC(=O)N1c2ccccc2Sc2ccccc21	.	.	-25%[9.22 µM]	-14%[10 µM]	11%	14%
CCCNC(=O)c1nnsc1S(=O)c1ccc(Cl)cc1 (stereo not drawn)	.	.	11µM*	-150%	16%	11µM*
S=c1[nH]nc(COc2ccc3c(c2)OCO3)n1-c1ccccc1	5	25µM*	-19%	-8%	17%[38.3 µM]	14µM*
C[C@]1(c2ccccc2)OC(C(=O)O)=CC1=O	3	-10%	-18%	-2%	6%	-8%

Bioassay records from PubChem BioAssay.
